According to PubChem BioAssay:

Target: Fibroblast growth factor 2 (Homo sapiens) (UniProt P09038)
Experiment: FGF2 binders on small-molecule microarrays, primary screen, biochemical, small-molecule microarray, 635/667 nm fluorescence (AID 1133)
Conditions: small-molecule microarray binding, FGF2, fluorescence 635/667; higher = more signal

Chain of Fibroblast growth factor 2 (Homo sapiens) (P09038 whole entry, looked up): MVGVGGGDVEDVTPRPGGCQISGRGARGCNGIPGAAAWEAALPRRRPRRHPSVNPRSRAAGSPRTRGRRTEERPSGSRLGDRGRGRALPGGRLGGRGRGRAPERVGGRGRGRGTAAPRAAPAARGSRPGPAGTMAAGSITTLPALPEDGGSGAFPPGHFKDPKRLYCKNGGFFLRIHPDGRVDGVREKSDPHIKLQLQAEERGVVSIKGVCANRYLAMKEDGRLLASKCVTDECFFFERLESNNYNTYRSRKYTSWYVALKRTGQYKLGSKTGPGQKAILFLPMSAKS

Structure (SMILES) | composite z-score
COC(=O)[C@@]1(Cc2ccc(OC)cc2)[C@H]2c3cc(C(=O)N(C)C)n(Cc4c(OC)[nH]cc(C)c4=O)c3C[C@H]2CN1C(=O)c1ccccc1 | -0.123
CC(C)NC(=O)[C@@H]1c2ccccc2C(=O)N(Cc2ccccc2)[C@H]1c1ccc(CO)cc1 | 0.394
O=C1C=CC(=O)[C@@H]2CC(COc3ccccc3)=C3[C@@H](CCc4ccccc4)OB(O)C[C@@H]3[C@H]12 | 0.45
C=CCC(OC(C)=O)[C@@H]1[C@@H](N(Cc2cccc3ccccc23)C(=O)c2cccc3ccccc23)c2cc(OCCCO)ccc2N1C(=O)c1ccc2ccccc2n1 (some centres undefined) | 0.494
O=C1[C@]2(CO)C=C(Br)[C@@H](C[C@@H]2c2ccccc2)[C@@]12CO2 | 0.118
COCC1=C2[C@@H](CCc3ccccc3)OB(O)C[C@@H]2[C@@H]2C(=O)N(Cc3ccccc3)C(=O)[C@@H]2C1 | -0.0119
CCOC(=O)C1=CC[C@@H](c2ccccc2)N(S(=O)(=O)c2ccc(C)cc2)[C@H]1C(=O)OCC | -0.128
Cc1ccccc1C(O)C1C=CC2C(=O)N(C)C(=O)C2N1Nc1ccccc1 (centres undefined) | -0.462
C=CCC(OC(C)=O)[C@@H]1[C@@H](N(Cc2ccc(-c3ccccc3)cc2)C(=O)Cc2ccc(OC)cc2)c2cc(OCCCO)ccc2N1C(=O)c1ccc2ccccc2n1 (some centres undefined) | 0.635
CCN(CC)c1ccc(N2CC=CC34O[C@@H]5C=CCCOC(=O)C5[C@H]3C(=O)N(CCCCCO)[C@@H]4C2=O)cc1 (some centres undefined) | -0.304
C[C@]1(C(=O)NCc2ccccc2)c2ccccc2C(=O)N(Cc2ccc(OC(F)(F)F)cc2)[C@H]1c1ccc(CO)cc1 | -0.186
CC(=O)Nc1cc(Br)ccc1C(=O)O | -0.129
COC(=O)C[C@H]1O[C@]2(C(=O)N(Cc3ccccc3)c3ccc(NC(C)=O)cc32)[C@@H](C)[C@@H]1[Si](C)(C)c1ccc(OC)cc1 | 0.52
COCCOC(=O)N1C(=O)[C@@]2(c3cc(C#CCC(C(=O)OC)C(=O)OC)ccc31)[C@H](C(=O)N1CCN(c3ncccn3)CC1)[C@H]1C(=O)O[C@H](c3ccccc3)[C@H](c3ccccc3)N1[C@@H]2c1ccc(OCCO)cc1 | 1.2
O=c1cccc(C=Cc2ccccc2)o1 | -1.63
CCCCC(CC)C(O)C1C=CC2C(=O)N(c3ccccc3)C(=O)C2N1Nc1ccccc1 (centres undefined) | -0.411
COc1ccc([Si](C)(C)[C@@H]2[C@@H](CC(=O)N(CCO)Cc3ccccc3)O[C@]3(C(=O)N(C)c4ccccc43)[C@H]2C)cc1 | 1.4
CC(C)C[C@@H]1NC(=O)[C@H]2C[C@@H](C(=O)NCCCCCNC(=O)CS)[C@@H](c3cccc(OCCO)c3)N2C1=O | 1.7
O=C(OCCF)C1=CCC(c2cccc(Cl)c2)O1 (centres undefined) | -0.211
O=C(O)[C@@]1(Cc2ccccc2)N=C(c2ccc(OCCCO)cc2)O[C@H]1c1ccccc1 | -0.686
CO[C@H]1O[C@H](CO)[C@@H](OC(=O)Nc2ccc(Oc3ccccc3)cc2)[C@H](OC(=O)Nc2ccccc2)[C@H]1OC(=O)Nc1ccccc1 | 1.61
O=C(CS)NCCCCCCNC(=O)[C@H]1C[C@H]2C(=O)NCC(=O)N2[C@H]1c1ccc(O)cc1 | 0.697
COCCOC(=O)N1C(=O)[C@@]2(c3cc(C#CCCO)ccc31)[C@H](c1ccc(O)cc1)N1[C@H](c3ccccc3)[C@H](c3ccccc3)OC(=O)[C@H]1[C@@H]2C(N)=O | 0.347
CC(C)(C)N1CC=CC23O[C@@H]4/C=C\CCCOC(=O)C4[C@H]2C(=O)N(CCO)[C@@H]3C1=O (some centres undefined) | -0.57

System: not listed separately
Experiment: mitochondrial membrane potential change in A549 cells, profiling panel, cell-based, JC-1 fluorescence, basal, 24 h, 100 nL (AID 1138);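 note: A549 lung adenocarcinoma cells under basal conditions with no added stimulus; test concentration not given here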
Conditions: higher = more signal

Structure (SMILES) | z-score
COc1cc(CO)ccc1OC(C)=O | 1.54
COc1ccc(C#Cc2ccc3c(c2)[C@]2(C(=O)N3)[C@H](c3ccc(O)cc3)N3[C@H](c4ccccc4)[C@H](c4ccccc4)OC(=O)[C@H]3[C@@H]2C(=O)N2CCCCCCC2)cc1 | -0.067
CN1C=C(C(=O)OCCS(C)(=O)=O)C(C(=O)OCCS(C)(=O)=O)=CC(CCCO)=CC1C1CC1 (centres undefined) | 0.664
COCCOC(=O)N1C(=O)[C@@]2(c3cc(C#CCC(C(=O)OC)C(=O)OC)ccc31)[C@H](c1ccc(O)cc1)N1[C@H](c3ccccc3)[C@H](c3ccccc3)OC(=O)[C@H]1[C@@H]2C(N)=O | -0.82
COc1ccc(NN2C(C(O)c3ccc(OC)c(OCc4ccccc4)c3)C=CC3C(=O)N(C4CCCCC4)C(=O)C32)cc1 (centres undefined) | 0.492
CC(C)N1CC=CC23O[C@@H]4C=CCOC(=O)[C@@H]4[C@H]2C(=O)N(CCO)[C@@H]3C1=O (some centres undefined) | -0.346
O=C1c2ccccc2[C@@]2(Cc3ccccc3N(Cc3ccccc3)C2=O)[C@H](c2ccc(CO)cc2)N1C1CCCCC1 | -0.191
CO[C@H]1O[C@H](CO)[C@@H](OC(=O)Nc2ccc3c(c2)OCO3)[C@H](OC(=O)Nc2ccccc2)[C@H]1OC(=O)Nc1ccccc1 | -0.925
CC(C)C[C@@H]1NC(=O)[C@@H]2C[C@H](C(=O)NCCCCCC[N+](C)(C)C)[C@H](c3ccc(O)cc3)N2C1=O | -0.158
N#Cc1ccc(NN2C(C(O)C3CCCCC3)C=CC3C(=O)N(c4ccccc4)C(=O)C32)cc1 (centres undefined) | -0.309
O=c1oc(-c2ccccc2)nc2cc(Br)ccc12 | 0.112
COC(=O)[C@@]1(Cc2ccc(OC)cc2)[C@H]2c3cc(C(=O)N(C)C)n(Cc4c(OC)[nH]cc(C)c4=O)c3C[C@H]2CN1C(=O)c1ccccc1 | 0.539
CC(C)NC(=O)[C@@H]1c2ccccc2C(=O)N(Cc2ccccc2)[C@H]1c1ccc(CO)cc1 | 0.484
O=C1C=CC(=O)[C@@H]2CC(COc3ccccc3)=C3[C@@H](CCc4ccccc4)OB(O)C[C@@H]3[C@H]12 | -1.59
C=CCC(OC(C)=O)[C@@H]1[C@@H](N(Cc2cccc3ccccc23)C(=O)c2cccc3ccccc23)c2cc(OCCCO)ccc2N1C(=O)c1ccc2ccccc2n1 (some centres undefined) | -0.449
O=C1[C@]2(CO)C=C(Br)[C@@H](C[C@@H]2c2ccccc2)[C@@]12CO2 | 0.116
COCC1=C2[C@@H](CCc3ccccc3)OB(O)C[C@@H]2[C@@H]2C(=O)N(Cc3ccccc3)C(=O)[C@@H]2C1 | 0.092
CCOC(=O)C1=CC[C@@H](c2ccccc2)N(S(=O)(=O)c2ccc(C)cc2)[C@H]1C(=O)OCC | 1.84

Structure (SMILES) | z-score
Cc1ccccc1C(O)C1C=CC2C(=O)N(C)C(=O)C2N1Nc1ccccc1 (centres undefined) | 0.0888
C=CCC(OC(C)=O)[C@@H]1[C@@H](N(Cc2ccc(-c3ccccc3)cc2)C(=O)Cc2ccc(OC)cc2)c2cc(OCCCO)ccc2N1C(=O)c1ccc2ccccc2n1 (some centres undefined) | 1.34
CCN(CC)c1ccc(N2CC=CC34O[C@@H]5C=CCCOC(=O)C5[C@H]3C(=O)N(CCCCCO)[C@@H]4C2=O)cc1 (some centres undefined) | 2.56
C[C@]1(C(=O)NCc2ccccc2)c2ccccc2C(=O)N(Cc2ccc(OC(F)(F)F)cc2)[C@H]1c1ccc(CO)cc1 | 1.27
CC(=O)Nc1cc(Br)ccc1C(=O)O | 0.204
COC(=O)C[C@H]1O[C@]2(C(=O)N(Cc3ccccc3)c3ccc(NC(C)=O)cc32)[C@@H](C)[C@@H]1[Si](C)(C)c1ccc(OC)cc1 | -0.922
COCCOC(=O)N1C(=O)[C@@]2(c3cc(C#CCC(C(=O)OC)C(=O)OC)ccc31)[C@H](C(=O)N1CCN(c3ncccn3)CC1)[C@H]1C(=O)O[C@H](c3ccccc3)[C@H](c3ccccc3)N1[C@@H]2c1ccc(OCCO)cc1 | -1.31
O=c1cccc(C=Cc2ccccc2)o1 | 0.302
CCCCC(CC)C(O)C1C=CC2C(=O)N(c3ccccc3)C(=O)C2N1Nc1ccccc1 (centres undefined) | -0.99
COc1ccc([Si](C)(C)[C@@H]2[C@@H](CC(=O)N(CCO)Cc3ccccc3)O[C@]3(C(=O)N(C)c4ccccc43)[C@H]2C)cc1 | 0.194
CC(C)C[C@@H]1NC(=O)[C@H]2C[C@@H](C(=O)NCCCCCNC(=O)CS)[C@@H](c3cccc(OCCO)c3)N2C1=O | -0.628
O=C(OCCF)C1=CCC(c2cccc(Cl)c2)O1 (centres undefined) | -0.218
O=C(O)[C@@]1(Cc2ccccc2)N=C(c2ccc(OCCCO)cc2)O[C@H]1c1ccccc1 | 0.593
CO[C@H]1O[C@H](CO)[C@@H](OC(=O)Nc2ccc(Oc3ccccc3)cc2)[C@H](OC(=O)Nc2ccccc2)[C@H]1OC(=O)Nc1ccccc1 | -1.69
O=C(CS)NCCCCCCNC(=O)[C@H]1C[C@H]2C(=O)NCC(=O)N2[C@H]1c1ccc(O)cc1 | 0.139
COCCOC(=O)N1C(=O)[C@@]2(c3cc(C#CCCO)ccc31)[C@H](c1ccc(O)cc1)N1[C@H](c3ccccc3)[C@H](c3ccccc3)OC(=O)[C@H]1[C@@H]2C(N)=O | -0.444
CC(C)(C)N1CC=CC23O[C@@H]4/C=C\CCCOC(=O)C4[C@H]2C(=O)N(CCO)[C@@H]3C1=O (some centres undefined) | -0.913
